# Only some compounds are listed: those with a hit (about 3.1% of all), similar ones and a draw of the others.
# SKOV3 invasion – ovarian cancer metastasis inhibition, 3D TME model. AID 1963576. Potency, µM (titrated, usually from 45.8 µM), inactives show at the top dose activity change, negative = inhibition, hits mostly inhibitors. 46,000 compounds, 0.1% hits. SKOV3ip1-GFP adhesion/invasion on 3D omental model, fluorescence;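 also: potency is read from the fitted curve at half-maximal effect; plate controls were DMSO wells for no effect and tomatine positive control wells for full effect; nearly all actives have a fitted effect of over 65% in size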
#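 qHTS, 4-pt dose (0.36-46 umol/L); SKOV3ip1-GFP, 1,200 cells/well, no FBS; primary omental fibroblast/mesothelial co-culture 48 h pre-grown; 2 h RT + 16 h 37 C; PBS wash, 4% PFA; GFP count 488/509 nm.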
# pS6 MEF inh – inhibitors of mTORC1 signaling in Tsc2-/- p53-/- MEF cells | Tsc2-/- p53-/- MEF, phospho-rpS6 immunofluorescence/PI, 24 h | Potency, µM (series often up to 38.3 µM), for the others: at the highest dose activity change, negative = inhibition, actives largely listed as inhibitors | 44,000 compounds, 0.78% hits | AID 493208;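 also: potency is read from the fitted curve at half-maximal effect; plate controls were DMSO for no effect and rapamycin for full effect; nearly all actives have a fitted effect of over 50% in size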
#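 Tsc2-/-, p53-/- MEFs (empty-vector stable line) in DMEM + 10% FBS were treated with compounds 24 h at 37 degree Celsius, fixed, and immunostained for phospho-rpS6 (Alexa-488) with propidium iodide counterstain. Laser-scanning cytometry gave % positive cells, normalized against 7.5 nM rapamycin and DMSO.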
# PMP22 txn prim – modulates PMP22 transcription in S16 Schwann cells; S16 Pmp22-F2sN Schwann cells, FLuc/NLuc coincidence luminescence, 24 h; Potency, µM (doses to about 57.5 µM), without a hit: at the top dose activity change, negative = inhibition, usual class: inhibitors; 43,000 compounds, 2% hits; AID 1508649; active = clear falling dose curves in both reporters; inconclusive = both reporters move, but less clearly or upward; inactive = either reporter flat; the % is the NLuc reporter signal; also: potency is read from the fitted curve at half-maximal effect; % is scaled to controls: 0 for no effect and ±100 for the full control effect
#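 qHTS, 1536-well. Cells seeded, compounds added by pin tool, 24 h 37C. Nano-Glo reagent 1 (lysis/FLuc), 10 min RT, read; Stop&Glo, 10 min RT, read NLuc.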
# p53null 39C tox – selectivity test: cytotoxicity in p53 null cells, nonpermissive temperature; H1299 p53-null (neo) cells, 39C, ATPlite viability, 24 h; AID 904; Potency, µM (top dose mostly 46.1 µM), for the others: at the top dose activity, negative = cell killing, hits mostly cytotoxic; 55,000 compounds, 0.97% hits;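 also: potency is read from the fitted curve at half-maximal effect; 0% = DMSO only and -100% = full killing by 100 µM tamoxifen; nearly all actives have a fitted effect of over 50% in size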
#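 ATP-luminescence viability readout (ATPlite, 20 min RT) after 24 hr compound treatment at 39C of H1299-neo or H1299-p53A138V cells; titration up to 46 uM; normalized to DMSO and 100 uM tamoxifen; Hill-fit AC50.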
# S16 viability – toxic to S16 Pmp22-F2sN Schwann cells | S16 Pmp22-F2sN Schwann cells viability, CellTiter-Glo, 24 h | 43,000 compounds, 0.48% hits | Potency, µM (highest dose often 57.5 µM), without a hit: at the highest dose activity change, negative = cytotoxicity, hits mostly cytotoxic | AID 1508642; also: potency is read from the fitted curve at half-maximal effect; % is scaled to controls: 0 for no effect and ±100 for the full control effect; nearly all actives have a fitted effect of over 65% in size
#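 Seed 500-1,000 S16 Pmp22-F2sN cells per well in phenol-red-free DMEM with 10% heat-inactivated FBS; pin-add 23 nL compound; incubate 24 h at 37C; add CellTiter-Glo, wait 15 min protected from light; read luminescence.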
# p53null 32C kill – kills p53 null cells at the permissive temperature; Potency, µM (highest dose often 46.1 µM), for inactives: at the top dose activity change, negative = cytotoxicity, hits mostly cytotoxic; H1299-neo p53 null cells, ATP luminescence, 24 h, 32C; 55,000 compounds, 0.62% hits;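 also: potency is read from the fitted curve at half-maximal effect; 0% = DMSO only and -100% = full killing by 100 µM tamoxifen; nearly all actives have a fitted effect of over 55% in size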
#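 Cytotoxicity: H1299-neo (no p53), 32C, 24 h treatment. Concentrations up to 46 uM. Readout cellular ATP, luminescence. Normalization to DMSO basal and tamoxifen 100 uM maximal kill.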
# NLuc saturating – NanoLuc enzyme inhibition artifact for PMP22 screen; Potency, µM (top dose mostly 57.5 µM), without a hit: top-dose activity change, negative = inhibition, most hits filed as inhibitors; AID 1508638; 690 compounds, 4% hits; shares compounds with PMP22 txn prim; Secreted NLuc enzyme (filtered S16 cell medium), Nano-Glo luminescence; also: potency is read from the fitted curve at half-maximal effect; % is scaled to controls: 0 for no effect and ±100 for the full control effect
# NLuc Km counter – inhibits NanoLuc under Km conditions, PMP22 counter-screen | shares compounds with PMP22 txn prim | secreted NLuc enzyme, coelenterazine luminescence, Km conditions | Potency, µM (highest dose often 57.5 µM), for the others: at the highest dose activity change, negative = inhibition, actives largely listed as inhibitors | 690 compounds, 5% hits | AID 1508639; also: potency is read from the fitted curve at half-maximal effect; % is scaled to controls: 0 for no effect and ±100 for the full control effect
# FLuc ctr PMP22 – counter-screen for PMP22 expression modulators: firefly luciferase inhibition; shares compounds with PMP22 txn prim; purified P. pyralis FLuc, luminescence, 10 min; Potency, µM (titrated, usually from 57.5 µM), for inactives: top-dose activity, negative = inhibition, hits mostly inhibitors; 690 tested, under 10 active; AID 1508640; also: % of control where 0% means no effect
# Target sequence (P08659 whole entry, looked up): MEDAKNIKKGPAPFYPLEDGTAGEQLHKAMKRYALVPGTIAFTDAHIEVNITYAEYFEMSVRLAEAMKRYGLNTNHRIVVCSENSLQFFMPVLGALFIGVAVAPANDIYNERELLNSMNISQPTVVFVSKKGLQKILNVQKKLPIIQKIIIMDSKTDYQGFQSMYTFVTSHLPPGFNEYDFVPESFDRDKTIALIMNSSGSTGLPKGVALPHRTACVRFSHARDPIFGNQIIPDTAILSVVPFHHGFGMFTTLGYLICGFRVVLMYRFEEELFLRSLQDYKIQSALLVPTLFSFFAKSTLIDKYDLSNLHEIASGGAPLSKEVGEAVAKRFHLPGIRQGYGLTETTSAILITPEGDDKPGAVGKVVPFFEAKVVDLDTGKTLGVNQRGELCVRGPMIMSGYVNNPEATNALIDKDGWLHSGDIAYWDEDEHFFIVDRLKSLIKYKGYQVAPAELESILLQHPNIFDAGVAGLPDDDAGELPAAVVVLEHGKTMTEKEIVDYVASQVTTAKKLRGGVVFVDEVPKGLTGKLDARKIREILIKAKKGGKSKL
# S16 F2sN tox cnf – confirmation of cytotoxicity in S16 Pmp22-F2sN Schwann cells (luciferase reporters placed in the Pmp22 gene). shares compounds with PMP22 txn prim. S16 Schwann cells viability, CellTiter-Glo ATP luminescence, 24 h. Potency, µM (top dose mostly 57.5 µM), without a hit: top-dose activity change, negative = viability loss, most hits filed as cytotoxic. 690 compounds, 7% hits. AID 1508641; also: potency is read from the fitted curve at half-maximal effect; % is scaled to controls: 0 for no effect and ±100 for the full control effect
# PMP22 txn conf – PMP22 transcription modulation, confirmatory; shares compounds with PMP22 txn prim; S16 Schwann cells Pmp22-F2sN, dual luciferase, 24 h; Potency, µM (highest dose often 57.5 µM), for the others: top-dose activity change, negative = inhibition, most hits filed as inhibitors; 690 compounds, 22% hits; active = clear falling dose curves in both reporters; inconclusive = both reporters move, but less clearly or upward; inactive = either reporter flat; the % is the FLuc reporter signal; also: potency is read from the fitted curve at half-maximal effect
# PMP22 prot conf – confirmation of modulators of rat PMP22 protein expression; shares compounds with PMP22 txn prim; S16 Schwann cells Pmp22-HiBiT, luminescence, 48 h; 95 tested, under 10 active; AID 1508647; Potency, µM (series often up to 27.9 µM), for inactives: at the highest dose activity change, negative = inhibition, usual class: inhibitors
# Target sequence (P25094 whole entry, looked up): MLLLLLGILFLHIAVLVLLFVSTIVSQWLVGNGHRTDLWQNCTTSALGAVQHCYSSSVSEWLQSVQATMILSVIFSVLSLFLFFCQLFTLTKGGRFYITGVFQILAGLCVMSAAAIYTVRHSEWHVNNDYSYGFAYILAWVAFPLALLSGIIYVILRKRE
# An asterisk follows results filed as active; i = inactive; u = inconclusive; x = no result given. Unless noted, calls follow the shape of the dose curve; as a rule, active = well fitted curve in the direction sought with a large enough effect; inconclusive = small, poorly fitted or top-dose-only effect, or another doubt; inactive = no such curve, though single readings can be large; an effect the other way counts as inactive or inconclusive.
SMILES,SKOV3 invasion,pS6 MEF inh,PMP22 txn prim,p53null 39C tox,S16 viability,p53null 32C kill,NLuc saturating,NLuc Km counter,FLuc ctr PMP22,S16 F2sN tox cnf,PMP22 txn conf,others
Nc1ccc2oc(-c3ccccc3Br)nc2c1,3%,-2%,u,13µM*,-2%,u,x,x,x,x,x,
CO[C@H]1C=CC=C(C)C(=O)NC2=CC(=O)C(NCCN(C)C)=C(C[C@@H](C)C[C@H](OC)[C@@H](O)[C@@H](C)C=C(C)[C@@H]1OC(N)=O)C2=O,-7%,x,x,x,x,x,x,x,x,x,x,
Cc1noc(/C=C/c2ccco2)c1S(=O)(=O)N1CCC(C(=O)Nc2ccc(F)c(Cl)c2)CC1,i,-11%,12µM*,15%,u,23%,-11%,2%,3%,-7%,-29%,
COc1ccc(N2CCN(C(c3ccc(F)cc3)c3sc4nc(-c5ccco5)nn4c3O)CC2)cc1 (stereo not given),i,-4%,20%,9%,3%,1%,x,x,x,x,x,
COc1ccc(Nc2c3c(nc4ccc(NC(=O)c5cc(Cl)ccc5OC)cc24)CCCC3)cc1OC,u,0%,4.7µM*,5µM*,u,6.3µM*,-13%,-2%,12%,14µM*,9.7µM*,
O=C(O)[C@@H](c1ccc(OCc2ccc3ccccc3n2)cc1)C1CCCC1,-2%,x,x,x,x,x,x,x,x,x,x,
CCc1ccccc1NC(=O)CSc1ncc(S(=O)(=O)c2ccc(C(C)C)cc2)c(N)n1,i,0%,18µM*,12%,-2%,25%,u,1%,5%,21%,u,
Cc1ccc(CCNC(=O)c2ccc3c(c2)nc2n3CCCCC2)cc1,4%,-8%,18%,u,24%,-19%,x,x,x,x,x,
Cc1cccc(Cn2cc(C(=O)c3ccccc3)c(=O)c3cc4c(cc32)OCO4)c1,5%,0%,2%,-2%,-3%,-3%,x,x,x,x,x,
CC1CCCCN1CCNC(=O)c1ccc(Cn2c(SCc3ccccc3)nc3cccnc32)cc1 (stereo not given),i,-11%,-46%,16µM*,-21%,13µM*,x,x,x,x,x,
COc1ccccc1Nc1nn2c(=O)c3ccc(C(=O)Nc4ccc(F)cc4)cc3nc2s1,7%,-19%,3µM*,12%,21%,-1%,-3%,4%,-17%,14µM*,5.8µM*,PMP22 prot conf=u
CC(C)N1[N]C(=C2C=c3cc(O)ccc3=N2)c2c(N)ncnc21,20%,x,x,x,x,x,x,x,x,x,x,
Cc1cccc(NC(=O)c2nc(S(C)(=O)=O)ncc2Cl)c1,u,3.3µM*,2.4µM*,76%,5µM*,23%,x,x,x,x,x,
CCCC(=O)Nc1cccc(-c2nc3ncccc3o2)c1,-9%,4%,x,18%,x,3%,x,x,x,x,x,
CCOc1ccc(CNC(=O)CSc2c3c(nc4cc(Cl)ccc24)CCCC3)cc1,27%,-12%,u,-5%,u,0%,x,x,x,x,x,
COc1cccc(NC(=O)Cn2c(=O)n(-c3ccccc3)c(=O)c3ccc(C(=O)NCc4ccc5c(c4)OCO5)cc32)c1,6%,4%,u,14%,-13%,23%,x,x,x,x,x,
CCCCCOc1ccc(/C=C/C(=O)Nc2sc3c(c2C(=O)OCC)CCC3)cc1OC,1%,4%,-18%,7%,5%,-4%,x,x,x,x,x,
Cc1nnc(NC(=O)CSc2nc3c([nH]c4ccccc43)c(=O)n2-c2ccccc2)s1,5%,0%,u,7%,21%,0%,x,x,x,x,x,
O=C(CSc1nc2nccnc2c(=O)n1CCc1c[nH]c2ccccc12)Nc1ccc(F)cc1,21%,6%,7µM*,-9%,12%,-2%,u,u,-14%,7%,-40%,
COc1cccc(NC(=O)CCCn2c(=O)c3cccn3c3cccnc32)c1,i,3%,u,-13%,0%,-6%,u,u,0%,4%,u,
Cc1c(Cl)cccc1Nc1nn2c(=O)c3ccc(C(=O)NCCc4ccccc4)cc3nc2s1,i,-3%,10µM*,u,u,u,-15%,u,1%,27µM*,15µM*,
CCN(C(=O)CSc1nc(-c2ccccc2)no1)c1cccc(C)c1,-22%,6%,13µM*,19%,-8%,16%,19µM*,4.8µM*,-13%,u,35%,
COc1cccc(NC(=O)CSc2nc3c([nH]c4ccccc43)c(=O)n2-c2cc(C)cc(C)c2)c1,-4%,-6%,52%,13%,-2%,8%,x,x,x,x,x,
C[C@@H](NCCCc1cccc(C(F)(F)F)c1)c1cccc2ccccc12,-13%,x,x,x,x,x,x,x,x,x,x,

# Screens (PubChem)
